# Measurements published in PubChem BioAssay.
# Where “and” joins values, the source holds several entries; their conditions need not be identical. Equal values may be shown once. Results filed as inconclusive are left out. Calls of active or inactive are those of the source.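 The calls were made as follows, unless noted: active = normalized viability below 100% at a tested concentration; inactive = the rest.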
# Columns and labels:
# [1] = SU-DIPG-VI glioma cell viability, MIPE4.0 library, CellTiter-Glo luminescence, qHTS (AID 1347066; cut-off not given, nearly all actives have AC50 up to about 30 µM;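 also: cells exposed to compound for 48 hours before readout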); details: CellTiter-Glo ATP luminescence
# [2] = JHH-DIPG-1 glioma cell viability, MIPE5.0 library, CellTiter-Glo luminescence, qHTS (AID 1347067; cut-off not given, nearly all actives have AC50 up to about 26 µM;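 also: cells exposed to compound for 48 hours before readout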); details: JHH-DIPG-1 glioma viability, CellTiter-Glo ATP luminescence
# [3] = SU-DIPG-XXV glioma cell viability, MIPE5.0 library, qHTS (AID 1347068; cut-off not given, nearly all actives have IC50 up to about 30 µM;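 as to IC50: cells exposed to compound for 48 hours before viability readout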)
# [4] = survival rescue of mitochondrial mutant cells in low glucose, primary screen, MELAS cybrids, Rieske KO mouse fibroblasts, CellTiter-Glo (AID 1508586;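 active = mean z-score across replicates of 1.96 or higher in either the MELAS or the Rieske mutant cell line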;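 also: z relative to plate mean and SD of compound and empty wells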)
# [5] = target: NAD(+) hydrolase SARM1 (Homo sapiens) (UniProt Q6SZW1); assay: SARM1 TIR NADase inhibitors, cell lysate, NAD-Glo luminescence (AID 1508614;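 active = compound whose remaining NAD level is above about 45 nM, limit read from the data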;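 also: higher remaining NAD means stronger inhibition of SARM1 NADase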); details: SAM-TIR HEK293T lysate NADase, at 1 µM, stronger effect = higher value
# NAD(+) hydrolase SARM1 (Homo sapiens), sequence (Q6SZW1 whole entry, looked up, the tested form may be a part): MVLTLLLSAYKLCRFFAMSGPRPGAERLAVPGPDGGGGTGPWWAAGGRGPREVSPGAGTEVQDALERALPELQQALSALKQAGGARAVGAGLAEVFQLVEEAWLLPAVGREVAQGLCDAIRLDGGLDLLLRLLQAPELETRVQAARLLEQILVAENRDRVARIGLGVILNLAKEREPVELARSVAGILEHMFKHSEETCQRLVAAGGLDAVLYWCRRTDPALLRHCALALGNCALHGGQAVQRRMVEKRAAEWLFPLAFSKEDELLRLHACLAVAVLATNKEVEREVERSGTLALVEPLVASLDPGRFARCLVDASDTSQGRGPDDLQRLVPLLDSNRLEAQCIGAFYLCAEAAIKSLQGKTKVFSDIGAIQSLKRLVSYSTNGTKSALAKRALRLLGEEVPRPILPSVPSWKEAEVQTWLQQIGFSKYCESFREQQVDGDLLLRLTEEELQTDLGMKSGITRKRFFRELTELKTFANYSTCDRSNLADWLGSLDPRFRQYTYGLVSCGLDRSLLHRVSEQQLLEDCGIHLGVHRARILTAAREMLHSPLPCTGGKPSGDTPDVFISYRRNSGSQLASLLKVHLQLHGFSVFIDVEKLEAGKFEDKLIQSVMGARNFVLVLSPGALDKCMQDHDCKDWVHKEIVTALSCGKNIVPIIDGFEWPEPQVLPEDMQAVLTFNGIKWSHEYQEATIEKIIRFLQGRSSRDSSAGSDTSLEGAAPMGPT
# [6] = target: Mitogen-activated protein kinase 7 (Homo sapiens) (UniProt Q13164); assay: ERK5 transactivation activators in reporter cells, primary screen, cell-based, HTS (AID 1508626;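 active = luciferase signal above three times the same-plate solvent-only control wells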;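 also: luciferase driven by Gal4-ERK5 fusion binding five Gal4 sites before minimal TATA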); details: HeLa Gal4-ERK5 transactivation, 18 h, at 5 µM, stronger effect = higher value
# Mitogen-activated protein kinase 7 (Homo sapiens), sequence (Q13164 whole entry, looked up, the tested form may be a part): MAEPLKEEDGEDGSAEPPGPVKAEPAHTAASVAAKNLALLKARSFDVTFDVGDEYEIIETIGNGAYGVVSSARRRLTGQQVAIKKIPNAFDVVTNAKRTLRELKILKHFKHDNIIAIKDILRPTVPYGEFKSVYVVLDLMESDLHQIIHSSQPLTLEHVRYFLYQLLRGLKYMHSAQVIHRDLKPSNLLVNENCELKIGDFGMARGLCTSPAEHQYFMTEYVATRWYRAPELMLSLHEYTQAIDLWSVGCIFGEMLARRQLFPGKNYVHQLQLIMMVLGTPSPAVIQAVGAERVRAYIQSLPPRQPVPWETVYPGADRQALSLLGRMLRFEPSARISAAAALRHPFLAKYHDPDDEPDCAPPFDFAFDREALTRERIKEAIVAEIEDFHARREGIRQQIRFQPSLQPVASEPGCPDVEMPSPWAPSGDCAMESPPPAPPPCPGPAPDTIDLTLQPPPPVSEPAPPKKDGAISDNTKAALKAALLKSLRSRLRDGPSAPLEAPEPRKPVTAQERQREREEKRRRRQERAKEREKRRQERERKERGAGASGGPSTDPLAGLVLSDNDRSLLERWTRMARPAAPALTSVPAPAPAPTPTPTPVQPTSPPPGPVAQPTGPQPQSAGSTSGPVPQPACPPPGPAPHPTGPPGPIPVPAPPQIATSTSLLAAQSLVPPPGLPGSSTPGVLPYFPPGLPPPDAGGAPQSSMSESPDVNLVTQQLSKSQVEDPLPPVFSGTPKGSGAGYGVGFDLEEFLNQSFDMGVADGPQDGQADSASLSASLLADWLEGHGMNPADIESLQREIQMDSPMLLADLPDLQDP
# [7] = viability rescue of complex I mutant cybrids, primary screen, cell-based, galactose medium, ATP luminescence (AID 1645843;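 active = z-score of at least 1.8 in each of two replicates, scored against plate mean and spread of sample wells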;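 also: positive z means more ATP and so rescue of galactose-driven cybrid death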); details: complex I mutant cybrid cells, 72 h, stronger effect = higher value
# [8] = viability loss in pontine glioma line – cell-based, SU-DIPG-XXV, MIPE5.0, CellTiter-Glo, qHTS, dose response (AID 1347065; cut-off not given, nearly all actives have AC50 up to about 26 µM;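 also: cells exposed to compound for 48 hours before ATP readout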); details: CellTiter-Glo ATP luminescence
# [9] = sensitizers of A549 cells to miR-34 induction, primary screen, imaging, A549 dox-inducible miR-34, nuclei and caspase counts (AID 1347080;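 active = compounds whose cell count with miR-34 switched on is under 0.7 times the count with it off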); details: A549 miR-34 inducible, Hoechst nuclei count, 48 h
# [10] = modifiers of HSF1 nuclear foci, imaging, Selleck Cancer Library (AID 1347162; in the data active = plate-normalised HSF1 focus index below about 0.46); details: human cells, at 10 µM; SSMD: measured here: HSF1 foci SSMD mean; cell count: measured here: cell number; plate-normalised HSF1 focus index: stronger effect = lower value
# [11] = ovarian cancer cell viability with rucaparib, profiling panel, oncology-focused library, rucaparib conditional (AID 1508598); details: patient-derived ovarian cancer cells, CellTiter-Glo viability, 144 h, stronger effect = lower value
# [12] = inhibitors of Cryptococcus chitosan production, flow cytometry, Cibacron Brilliant Red staining (AID 1347148; call rule not given here;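 also: compound exposure lasted three days at 37 degrees C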); details: Cryptococcus neoformans chitosan, stronger effect = lower value; at 10 µM unless noted
# [13] = phospholipid biosynthesis inhibitors in animal cells, primary screen, cell-based, LOPAC library, screen 4 (AID 1347384; call rule not given here); details: phospholipid biosynthesis inhibition screen, at 10 µM
# [14] = MELAS cybrid survival, CellTiter-Glo 48 h, stronger effect = higher value
# [15] = Rieske KO mouse fibroblast survival, CellTiter-Glo 72 h
# [16] = stronger effect = lower value, cell number ratio, induced over uninduced
# [17] = measured here: relative caspase fold change +Dox/-Dox
# [18] = measured here: total cells with miR-34 induction, stronger effect = lower value
# [19] = measured here: total cells without miR-34 induction
compound,measurement,setting,value
CCCOc1ccc(C(=O)OCCN(CC)CC)cc1N,outcome,[1],inactive
same,outcome,[2],inactive
same,outcome,[3],inactive
same,z-score,[4]; [14],0.278 (inactive) and -0.171 (inactive) and -0.393 (inactive)
same,z-score,[4]; [15],-0.35 and 0.529 and -1.27
same,remaining NAD,[5],10 nM (inactive)
same,luciferase signal,[6],212 AU (inactive)
same,z-score,[7],0.735 (inactive) and 0.01 (inactive)
CC/C(=C(/CC)c1ccc(O)cc1)c1ccc(O)cc1,outcome,[8],inactive
same,outcome,[3],inactive
same,z-score,[4]; [14],0.343 (inactive) and 0.665 (inactive)
same,z-score,[4]; [15],-0.0589 and -0.544
same,remaining NAD,[5],10 nM (inactive)
same,luciferase signal,[6],56 AU (inactive)
same,z-score,[7],-0.645 (inactive)
O=C(NC(Cc1cc(=O)[nH]c2ccccc12)C(=O)O)c1ccc(Cl)cc1 (centres undefined),outcome,[1],inactive
same,outcome,[2],inactive
same,outcome,[3],inactive
same,fold change,[9]; [16],0.898 (inactive) and 0.888 (inactive)
same,fold change,[9]; [17],0.965 and 1.15
same,cell count,[9]; [18],8440 and 9630
same,cell count,[9]; [19],9400 and 10800
same,z-score,[4]; [14],-0.219 (inactive) and -0.0914 (inactive) and 0.278 (inactive)
same,z-score,[4]; [15],0.648 and -0.845 and -0.0622
same,remaining NAD,[5],10 nM (inactive)
same,luciferase signal,[6],40 AU (inactive)
same,z-score,[7],0.47 (inactive)
Cc1nnc(NS(=O)(=O)c2ccc(N)cc2)s1,outcome,[8],inactive
same,outcome,[2],inactive
same,fold change,[9]; [16],0.854 (inactive) and 0.859 (inactive) and 0.853 (inactive)
same,fold change,[9]; [17],1.13 and 0.759 and 2.93
same,cell count,[9]; [18],8770 and 7900 and 10600
same,cell count,[9]; [19],10300 and 9200 and 12500
same,z-score,[4]; [14],-0.255 (inactive) and -1.45 (inactive)
same,z-score,[4]; [15],0.469 and 0.621
same,remaining NAD,[5],10 nM (inactive)
same,luciferase signal,[6],184 AU (inactive)
CCC(C)n1ncn(-c2ccc(N3CCN(c4ccc(OC[C@H]5CO[C@](Cn6cncn6)(c6ccc(Cl)cc6Cl)O5)cc4)CC3)cc2)c1=O (some centres undefined),outcome,[1],inactive
same,outcome,[2],inactive
same,outcome,[3],inactive
same,SSMD,[10],2.18
same,cell count,[10],6750
same,plate-normalised HSF1 focus index,[10],1.11 (inactive)
same,viability,"[11]; at 0.000305 µM, OCI-C5x cells, with rucaparib 10 µM, 100% = cells with rucaparib alone",118% (inactive)
same,viability,"[11]; at 0.000305 µM, OCI-C5x cells, without rucaparib",110% (inactive)
same,viability,"[11]; at 0.000305 µM, OCI-P5x cells, with rucaparib 20 µM, 100% = cells with rucaparib alone",90.3% (active)
same,viability,"[11]; at 0.000305 µM, OCI-P5x cells, without rucaparib",83% (active)
same,viability,"[11]; at 0.00122 µM, OCI-C5x cells, with rucaparib 10 µM, 100% = cells with rucaparib alone",118% (inactive)
same,viability,"[11]; at 0.00122 µM, OCI-C5x cells, without rucaparib",100% (inactive)
same,viability,"[11]; at 0.00122 µM, OCI-P5x cells, with rucaparib 20 µM, 100% = cells with rucaparib alone",93.4% (active)
same,viability,"[11]; at 0.00122 µM, OCI-P5x cells, without rucaparib",81.8% (active)
same,viability,"[11]; at 0.00488 µM, OCI-C5x cells, with rucaparib 10 µM, 100% = cells with rucaparib alone",122% (inactive)
same,viability,"[11]; at 0.00488 µM, OCI-C5x cells, without rucaparib",105% (inactive)
same,viability,"[11]; at 0.00488 µM, OCI-P5x cells, with rucaparib 20 µM, 100% = cells with rucaparib alone",95.6% (active)
same,viability,"[11]; at 0.00488 µM, OCI-P5x cells, without rucaparib",90.8% (active)
same,viability,"[11]; at 0.0195 µM, OCI-C5x cells, with rucaparib 10 µM, 100% = cells with rucaparib alone",127% (inactive)
same,viability,"[11]; at 0.0195 µM, OCI-C5x cells, without rucaparib",116% (inactive)
same,viability,"[11]; at 0.0195 µM, OCI-P5x cells, with rucaparib 20 µM, 100% = cells with rucaparib alone",96.2% (active)
same,viability,"[11]; at 0.0195 µM, OCI-P5x cells, without rucaparib",89.4% (active)
same,viability,"[11]; at 0.0781 µM, OCI-C5x cells, with rucaparib 10 µM, 100% = cells with rucaparib alone",126% (inactive)
same,viability,"[11]; at 0.0781 µM, OCI-C5x cells, without rucaparib",119% (inactive)
same,viability,"[11]; at 0.0781 µM, OCI-P5x cells, with rucaparib 20 µM, 100% = cells with rucaparib alone",96.6% (active)
same,viability,"[11]; at 0.0781 µM, OCI-P5x cells, without rucaparib",95.1% (active)
same,viability,"[11]; at 0.313 µM, OCI-C5x cells, with rucaparib 10 µM, 100% = cells with rucaparib alone",131% (inactive)
same,viability,"[11]; at 0.313 µM, OCI-C5x cells, without rucaparib",118% (inactive)
same,viability,"[11]; at 0.313 µM, OCI-P5x cells, with rucaparib 20 µM, 100% = cells with rucaparib alone",98.6% (active)
same,viability,"[11]; at 0.313 µM, OCI-P5x cells, without rucaparib",95.8% (active)
same,viability,"[11]; at 1.25 µM, OCI-C5x cells, with rucaparib 10 µM, 100% = cells with rucaparib alone",131% (inactive)
same,viability,"[11]; at 1.25 µM, OCI-C5x cells, without rucaparib",126% (inactive)
same,viability,"[11]; at 1.25 µM, OCI-P5x cells, with rucaparib 20 µM, 100% = cells with rucaparib alone",93.3% (active)
same,viability,"[11]; at 1.25 µM, OCI-P5x cells, without rucaparib",94.8% (active)
same,viability,"[11]; at 5 µM, OCI-C5x cells, with rucaparib 10 µM, 100% = cells with rucaparib alone",135% (inactive)
same,viability,"[11]; at 5 µM, OCI-C5x cells, without rucaparib",123% (inactive)
same,viability,"[11]; at 5 µM, OCI-P5x cells, with rucaparib 20 µM, 100% = cells with rucaparib alone",92.7% (active)
same,viability,"[11]; at 5 µM, OCI-P5x cells, without rucaparib",94.9% (active)
same,remaining NAD,[5],10 nM (inactive)
O=c1[nH]c(=O)n([C@H]2C[C@H](O)[C@@H](CO)O2)cc1F,outcome,[8],inactive
same,outcome,[3],inactive
same,fold change,[9]; [16],1.03 (inactive)
same,fold change,[9]; [17],0.977
same,cell count,[9]; [18],4160
same,cell count,[9]; [19],4020
same,z-score,[4]; [14],-1.41 (inactive) and 0.996 (inactive)
same,z-score,[4]; [15],1.5 and -0.252
same,remaining NAD,[5],10 nM (inactive)
same,luciferase signal,[6],12 AU (inactive)
same,z-score,[7],1.93 (active)
COc1cc(/C=C/C(=O)CC(=O)/C=C/c2ccc(O)c(OC)c2)ccc1O,AC50,[8],20.9 µM (active)
same,fold change,[9]; [16],0.955 (inactive)
same,fold change,[9]; [17],1.47
same,cell count,[9]; [18],6170
same,cell count,[9]; [19],6460
same,fold fluorescence,[12],8.92 [at 135.7 µM] (inactive)
same,luciferase signal,[6],44 AU (inactive)
Clc1ccc(C(c2ccccc2Cl)C(Cl)Cl)cc1 (centres undefined),AC50,[1],23.5 µM (active)
same,AC50,[2],20.9 µM (active)
same,fold change,[9]; [16],1.02 (inactive) and 0.901 (inactive) and 0.92 (inactive)
same,fold change,[9]; [17],1.69 and 0.413 and 1.68
same,cell count,[9]; [18],9100 and 8310 and 10700
same,cell count,[9]; [19],8890 and 9220 and 11600
same,outcome,[13],inactive
same,z-score,[4]; [14],-0.255 (inactive) and -0.0992 (inactive)
same,z-score,[4]; [15],0.722 and 0.331
same,remaining NAD,[5],10 nM (inactive)
same,luciferase signal,[6],56 AU (inactive)
same,z-score,[7],-1.24 (inactive)
CN1CCC(=C2c3ccccc3C=Cc3ccccc32)CC1,outcome,[1],inactive
same,outcome,[2],inactive
same,outcome,[3],inactive
same,outcome,[13],inactive
same,z-score,[4]; [14],-0.307 (inactive) and -0.043 (inactive) and -1.41 (inactive)
same,z-score,[4]; [15],-0.028 and 0.523 and -1.01
same,remaining NAD,[5],10 nM (inactive)
same,luciferase signal,[6],20 AU (inactive)
CC(C)COCC(CN(Cc1ccccc1)c1ccccc1)N1CCCC1 (centres undefined),AC50,[8],18.6 µM (active)
same,AC50,[2],18.6 µM (active)
same,IC50,[3],16.6 µM (active)
same,outcome,[13],inactive
same,z-score,[4]; [14],-1.13 (inactive) and -0.882 (inactive)
same,z-score,[4]; [15],-0.167 and 0.23
same,remaining NAD,[5],10 nM (inactive)
same,luciferase signal,[6],280 AU (inactive)
same,z-score,[7],-0.24 (inactive) and -2.13 (inactive)
CCC(=O)O[C@]1(C(=O)SCF)[C@H](C)C[C@H]2[C@@H]3C[C@H](F)C4=CC(=O)C=C[C@]4(C)[C@@]3(F)[C@@H](O)C[C@@]21C,outcome,[1],inactive
same,outcome,[2],inactive
same,outcome,[3],inactive
same,fold change,[9]; [16],0.882 (inactive) and 0.864 (inactive)
same,fold change,[9]; [17],0.631 and 0.861
same,cell count,[9]; [18],6550 and 5840
same,cell count,[9]; [19],7420 and 6760
same,z-score,[4]; [14],0.444 (inactive)
same,z-score,[4]; [15],0.72
same,remaining NAD,[5],10 nM (inactive)
same,z-score,[7],0.435 (inactive)
